Hits are enriched below; roughly 19% of the tested compounds scored in any of these assays.
IL-1B inflam inh: blocks inflammasome-driven IL-1 beta release | THP-1 LPS/ATP IL-1B secretion, AlphaLISA, 16 h; stronger effect = lower value | activity change, % at 57.5 µM | 360,000 tested, 4.7% active | AID 743279; in the data active = activity change below about -50%; inconclusive = mostly about -30% to -49%
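THP-1 cells pretreated 1 hr with compounds (up to 57.5 uM final), then stimulated with LPS (250 ng/mL final) plus ATP (1.25 mM final); secreted IL-1B measured by AlphaLISA after 16 hr, decreased signal indicating inhibition.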
TDP1 cell CPT: DT40-hTDP1 cell growth loss with CPT. chicken DT40 Tdp1-/-;hTDP1 cells + 20 nM CPT, ATP luminescence, 48 h. Potency, µM (highest dose often 46.2 µM), for the others: top-dose activity change, negative = growth inhibition, actives largely listed as inhibitors. 420,000 tested, 12% active; also: potency is read from the fitted curve at half-maximal effect; nearly all actives have a fitted effect of over 55% in size
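Cell growth measured by CellTiter-Glo luminescence after a minimum 48 h, 37 C compound exposure with 20 nM CPT in Tdp1-knockout DT40 cells stably expressing hTDP1, seeded 400/well; qHTS titration format.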
ELG1 DNA repair: inhibitors of ELG1-dependent DNA repair in HEK293T cells; Potency, µM (top dose mostly 46.1 µM), for inactives: top-dose activity change, negative = inhibition, usual class: inhibitors; 330,000 tested, 2.3% active; HEK293T ELG1-luciferase reporter, luminescence, 16 h; DNA damage induced by 5-fluorouridine; AID 504467; also: potency is read from the fitted curve at half-maximal effect; nearly all actives have a fitted effect of over 55% in size
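Luminescence from the luciferase reporter, measured 30 min after ONE-Glo reagent at room temperature, was the read-out. Beforehand, 2,000 cells per well were exposed for 16 hr at 37 °C to 5-fluorouridine together with compound or vehicle.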
HT1080-NT tox: kills 2HG-producing HT-1080-NT fibrosarcoma cells; HT-1080-NT fibrosarcoma viability, CellTiter-Glo ATP luminescence, 48 h; Potency, µM (highest dose often 46.1 µM), without a hit: top-dose activity, negative = less viability, actives largely listed as cytotoxic; 360,000 tested, 1.6% active; AID 686970;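 also: NT is the 2HG producing partner of a matched IDH1 knockdown line; potency is read from the fitted curve at half-maximal effect; 0% = DMSO-treated cells and -100% = media-only wells without cells; nearly all actives have a fitted effect of over 55% in size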
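A 48-hour cytotoxicity screen used HT-1080-NT cells plated 2 hours before compound delivery. ATP-based CellTiter-Glo luminescence measured viability, normalized to DMSO and no-cell controls.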
DT40 TDP1 no CPT: qHTS for Inhibitors of human tyrosyl-DNA phosphodiesterase 1 (TDP1): qHTS in cells in absence of CPT | DT40 Tdp1-/- hTDP1 cells, no CPT, ATP luminescence, 48 h | Potency, µM (series often up to 46.2 µM), for the others: top-dose activity change, negative = growth inhibition, actives largely listed as inhibitors | 420,000 tested, 15% active | AID 686978, 2013; also: potency is read from the fitted curve at half-maximal effect; nearly all actives have a fitted effect of over 55% in size
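Chicken DT40 Tdp1-/- cells stably complemented with human TDP1 were seeded at 400 cells/well with DMSO in place of 20 nM camptothecin. After compound pinning, cells grew at least 48 hr at 37 °C; viability read by CellTiter-Glo luminescence.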
HT1080 IDH1KD tx: toxicity to HT-1080 IDH1 knockdown cells (counter line) | AID 686971 | Potency, µM (doses to about 46.1 µM), inactives show at the highest dose activity, negative = toxicity, actives largely listed as cytotoxic | HT-1080 IDH1 knockdown viability, ATP luminescence, 48 h | 360,000 tested, 2% active;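 also: potency is read from the fitted curve at half-maximal effect; 0% = DMSO wells and -100% = cell-free medium wells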
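In this qHTS, HT-1080 cells depleted of IDH1 are exposed for 48 h at 37 °C to compound titrations. Toxicity is scored from CellTiter-Glo luminescence, with DMSO as full viability and medium alone as none.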
Active calls of the source: *; ? = inconclusive; . = not tested or not shown; ! = not active in a repeat; [ ] = dose if it differs, or a comment. Unless noted, calls follow the shape of the dose curve; as a rule, active = well fitted curve in the direction sought with a large enough effect; inconclusive = small, poorly fitted or top-dose-only effect, or another doubt; inactive = no such curve, though single readings can be large; an effect the other way counts as inactive or inconclusive. Unless noted, % is scaled to controls: 0 for no effect and ±100 for the full control effect.

SMILES	IL-1B inflam inh	TDP1 cell CPT	ELG1 DNA repair	HT1080-NT tox	DT40 TDP1 no CPT	HT1080 IDH1KD tx
NC(=Nc1nc(-c2ccccn2)cc2ccccc12)c1ccccn1	54	0.015µM*	.	-14%	0.018µM*	?
Cc1ccc(NC(=O)Cn2c(=O)n(Cc3ccccc3)c(=O)c3c(C)c(C)sc32)c(C)c1	.	-24%	.	.	-11%	.
Cc1cccc(C)c1C(O)c1ncc(-c2cccc3ccccc23)[nH]1 (stereo not given)	-11	21µM*	.	?	16µM*	?
Cc1ccc(C(C[N+](=O)[O-])Sc2ccc(N)cc2)cc1 (stereo not given)	.	4.1µM*	?	?	6.5µM*	16µM*
CCC1CCCCN1CCCNC(=O)CN1C(=O)CSc2ccc(S(=O)(=O)N3CCC(C)CC3)cc21 (stereo not given)	-20	?	6%	-6%	23µM*!	3%
Cc1cc(C)c2nc(N(CCCN(C)C)C(=O)c3ccc(S(=O)(=O)N4CCCCCC4)cc3)sc2c1	-96*	?	?	16µM*	?	16µM*
Cn1c(=O)c2c(nc(NCCCO)n2Cc2cccc(Br)c2)n(C)c1=O	32	?	-14%	1%	?	0%
O=C(c1ccccc1OCc1ccc(Cl)cc1)N1CCN(c2ccccn2)CC1	-18	23µM*	-20%	-18%	?	-8%
Fc1ccccc1COc1cccc(/C=N/n2cnnc2)c1	-7	-34%	-17%	-3%	3%	4%
CC(C)NC(=O)CC(=O)Nc1ccc2nc3n(c(=O)c2c1)CCCCC3	.	6%	.	.	-11%	.
Cc1ccccc1NS(=O)(=O)c1ccc(C(=O)N2CCCCCCC2)cc1	-13	?	-18%	3%	?	-5%
NC(=S)N/N=C/c1ccc(Br)o1	-11	-20%	1%	2%	-15%	1%
Cc1ccc(NC(=O)C2CCCN(c3nnc(C)c4c(C)n(-c5ccccc5)nc34)C2)cc1Cl (stereo not given)	.	12µM*	.	.	4.1µM*	.
N#CC(=C1C=CC(=NO)C(Cl)=C1)c1ccccc1	-98*	0.65µM*	.	7.3µM*	1.3µM*	5.8µM*
COc1ccc(OC)c(S(=O)(=O)NCc2ccc3c(c2)CCN3C(=O)c2cccc(C)c2)c1	.	2.6µM*	.	.	2.6µM*	.
CC(=O)Nc1ccc(-c2cc(NC(C)=O)n(-c3ccccc3)n2)cc1	4	0%	13%	2%	-12%	9%
CC(CN1CCCCC1)OC(=O)/C=C/c1ccccc1 (stereo not given)	19	-3%	3%	6%	22%	-1%
COC(=O)NCc1ccc(Cl)c(Cl)c1	-8	?	3%	-11%	-16%	-13%
O=C(NCCc1nc2ccccc2[nH]1)/C(=C/c1ccco1)NC(=O)c1ccc(Br)cc1	0	23µM*	-16%	-14%	?	-9%
Oc1ccccc1-n1c(-c2ccccc2)ccc1-c1ccccc1	-80*	?	-18%	?	-25%	?
CCc1nc2ccc(C(=O)NCCc3ccccn3)cn2c1N(C)Cc1nccs1	-11	?	.	5%	16µM*	6%
C=CC(=O)Nc1cccc(Oc2ncnc3[nH]cc(-c4cnc5ccccc5c4)c23)c1	-17	?	7.3µM*	-22%	?	-9%
O=C(CN1C(=O)NC2(CCc3ccccc32)C1=O)Nc1ccccc1Cl (stereo not given)	2	-11%	-14%	-6%	-27%	-5%
CCOc1ccccc1N(C)C(=O)c1cc2c(=O)n(CC)c3ccccc3c2s1	-68*	21µM*	?	-2%	21µM*	-2%
O=C(NNC(=O)c1ccccc1Cl)c1ccccc1Cl	1	-2%	17%	4%	-1%	5%
SMILES	IL-1B inflam inh	TDP1 cell CPT	ELG1 DNA repair	HT1080-NT tox	DT40 TDP1 no CPT	HT1080 IDH1KD tx
CC1CCN(S(=O)(=O)c2ccc3c(c2)N(CC(=O)O)C(=O)CO3)CC1	.	15µM*	.	.	16µM*	.
CC(Sc1nnc(C2CC2)n1Cc1ccccc1)C(=O)N1CCNC1=O (stereo not given)	-14	-9%	10%	1%	1%	5%
COc1ccc(Cl)cc1NC(=S)N(CCCN1CCOCC1)Cc1cn(C)c2ccccc12	-19	13µM*	-26%	?	?	-22%
O=C(/C=C/c1ccc2c(c1)OCCCO2)c1ccc2ccccc2c1O	12	?	?	-29%	12µM*	?
O=C(NC(=S)/C(=C1\CCCCCN1)[N+](=O)[O-])c1ccccc1	4	-1%	?	-7%	3%	-9%
C[C@H](CO)N1C[C@H](C)[C@@H](CN(C)C(=O)OCc2ccccc2)OCc2cn(nn2)CCCC1=O	11	-9%	.	8%	3%	16%
Cc1cc(C)nc(/N=C(\N)Nc2ccc(OCc3ccccc3)cc2)n1	-93*	12µM*	-7%	18µM*	12µM*	?
CCc1ccccc1NC(=O)CNC(=O)CCC(=O)c1cc(C)sc1C	4	?	.	8%	?	2%
COCCN1C(=O)CCC1(C)c1nnnn1-c1c(C)cccc1C (stereo not given)	19	-6%	.	1%	-17%	-1%
CC(C)C[C@@H](CN1CCCC1CN1C(=S)NC[C@@H]1Cc1ccc(O)cc1)N1C[C@H](Cc2ccc(O)cc2)N(CC2CCCCC2)C1=S (stereo not given in full)	-87*	21µM*	.	18µM*	15µM*	?
O=C(COc1ccc(C(=O)c2ccccc2)cc1)NCC1CCCCC1	-15	16µM*	-14%	-9%	16µM*	-15%
Cc1ccc(NC(=O)C=NOCC(=O)Nc2cc(C)cc(C)c2)cc1	2	?	29%	-22%	-16%	-30%
Cc1ccc(Cl)cc1NC(=O)CC(O)(C(F)(F)F)C(F)(F)F	-83*	18µM*	-17%	20µM*	?	?
C[C@@]12CCC[C@H]1[C@@H]1CC[C@H]3C[C@@H](O)CC[C@]3(C)[C@H]1CC2	.	-6%	.	.	12%	.
COC(=O)c1cccc(NC(=O)c2cccnc2)c1	6	-16%	25%	13%	-19%	29%
